From PubChem BioAssay
HCV inhibitor: HCV inhibition; Huh7.5.1 HCVcc-Cre infection, luciferase reporter, 44 h; Potency, µM (titrated, usually from 41.8 µM), inactives show at the highest dose activity change, negative = inhibition, most hits filed as inhibitors; actives 3.4% (n = 340,000); AID 651820; note: potency is the fitted concentration of half-maximal effect; % is set by controls: 0 for no effect and ±100 for the full control effect
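A cell-based infection assay in which seeded cells (1,000 per well) receive test compound after 4 h, are inoculated with HCVcc-Cre at approximately 0.5 moi, and are incubated 44 h before luminescence detection.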
Pf growth 96h: P. falciparum growth inhibition at 96 hours. Potency, µM (titrated, usually from 28.7 µM), for the others: at the highest dose activity change, negative = inhibition, usual class: inhibitors. AID 504834. actives 6.9% (n = 320,000). P. falciparum luciferase reporter growth, 96 h; note: potency is the fitted concentration of half-maximal effect; % is set by controls: 0 for no effect and ±100 for the full control effect
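Readout is luminescence from an integrated firefly luciferase in P. falciparum. Red cells, 2% hematocrit and 0.05% parasitemia final, were cultured with compound through two parasite generations (96 hours) at 37 C, 5% CO2.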
Shiga inhibitor: blocks Shiga toxin action in Vero cells; Vero cells, Shiga toxin protein synthesis inhibition reporter; inhibition, % at 38.7 µM; actives 9.2% (n = 290,000); AID 2315; in the data active = inhibition mostly above about 28%, no sharp cut-off; inactive = mostly below about 43%; note: 0% is about no effect
Pf growth 48h: P. falciparum growth inhibition at 48 hours (one generation); P. falciparum luciferase growth in erythrocytes, 48 h; Potency, µM (titrated, usually from 28.7 µM), without a hit: top-dose activity change, negative = inhibition, most hits filed as inhibitors; AID 504832; actives 5.9% (n = 310,000); note: potency is the fitted concentration of half-maximal effect; % is set by controls: 0 for no effect and ±100 for the full control effect
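Firefly luciferase activity from engineered P. falciparum reports growth; inhibitors lower the luminescent signal. Cultures contained 2% hematocrit erythrocytes at 0.1% final parasitemia.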
AMA1-RON2 inh: disrupts binding of P. falciparum AMA1 to RON2 | actives 0.2% (n = 360,000) | Potency, µM (doses to about 58.2 µM), without a hit: at the highest dose activity change, negative = inhibition, hits mostly inhibitors | AlphaScreen AMA1-biotinylated RON2 peptide binding;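 note: potency is the fitted concentration of half-maximal effect; 0% = vehicle wells and -100% = peptide control; nearly all actives have a fitted effect of over 45% in size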
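AMA1 (3D7) with his tag at 25 nM final met compounds first, then biotinylated RON2 peptide at 25 nM; detection used donor plus acceptor beads, 10 µg/mL apiece, read by AlphaScreen after 30 min at room temperature.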
Cycloheximide cs: counter-screen for Shiga toxin inhibitors: cycloheximide protein synthesis inhibition | cell reporter, cycloheximide protein synthesis inhibition counterscreen | max response, % | actives 12% (n = 300,000) | AID 2314; in the data active = max response mostly above about 13%, no sharp cut-off; inactive = mostly below about 14%; note: read at 38.3 µM for the half of the compounds with a filed dose; 0% is about no effect
The depositor's hits bear a star; i = inactive; ? = inconclusive; nt = no result given; [ ] = remark or other dose. Only some compounds are listed: those with a hit (about 21% of all), similar ones and a draw of the others. Unless noted, calls come from the whole dose curve; as a rule, active = well fitted curve in the direction sought with a large enough effect; inconclusive = small, poorly fitted or top-dose-only effect, or another doubt; inactive = no such curve, though single readings can be large; an effect the other way counts as inactive or inconclusive.

SMILES	HCV inhibitor	Pf growth 96h	Shiga inhibitor	Pf growth 48h	AMA1-RON2 inh	Cycloheximide cs
CC(C)CCNC(=O)Cc1csc(-c2ccccc2)n1	-9.7%	24.2%	26.1	1.9%	-0.2%	13.0
COc1cccc2cc(C(=O)Nc3ccc(F)cc3)c(=Nc3ccc(C(=O)O)cc3)oc12	12.4%	12.7%	76.1*	3.9%	-3.9%	51.0*
CCC/C=C1\CCCOC(C(=O)NCc2ccccc2)(C(F)(F)F)C1 (stereo unspecified)	nt	nt	15.7	nt	nt	10.5
O=C(O)Cc1cccc(=O)c(O)c1C(=O)O	21.9%	nt	nt	nt	3.6%	nt
COc1ccc2c(c1OC)CN1CCc3cc4c(cc3[C@H]1C2)OCO4	11.2µM*	0.721µM*	nt	3.7µM*	-13.0%	nt
O=C(CCNC(=O)N1CC(=O)Nc2ccccc21)NCc1ccc(Cl)cc1	nt	nt	nt	nt	-2.8%	nt
COc1cc(OC)cc(C(=O)NCCNC(=O)c2ccccn2)c1	9.0%	18.5%	-5.7	-5.2%	21.2%	-6.2
CCCCn1c(N)c(N(CCOC)C(=O)c2cccc(S(=O)(=O)N(C)c3ccc(C)cc3)c2)c(=O)[nH]c1=O	6.1%	9.28µM*	nt	6.57µM*	1.8%	nt
COc1ccc(N2C(=O)CC(=O)NC2=O)cc1	1.7%	-5.0%	-9.3	27.7%	-3.7%	-2.3
Cc1ccc(S(=O)(=O)N2C3CC(c4ccccc4)N(S(=O)(=O)c4ccccc4Cl)CC3C(=O)C[C@H]2c2ccccc2)cc1 (stereo partly specified)	nt	nt	nt	nt	-3.0%	nt
COc1cccc(C2CC(c3ccc(NS(C)(=O)=O)cc3)=NN2C(=O)c2ccccc2)c1OC (stereo unspecified)	-10.8%	-75.6%	133.6*	?	1.9%	51.2*
O=C1NC[C@@H](CCCCN2CCN(CCc3ccc(O)cc3)C(=O)C2=O)N(CCc2ccc(O)cc2)C1=O	nt	nt	nt	nt	-5.0%	nt
Brc1ccc(CNc2cc3c(cc2Br)OCCO3)cc1	-4.8%	-6.2%	40.4	13.8%	12.6µM*	20.3
CCCc1c(C(=O)OCC)[nH]c2c1C(=O)CCC2	?	?	10.4	nt	-0.2%	-1.9
Cc1cc(OC(C)C(=O)NCCCn2ccnc2)c2c(C)cc(=O)oc2c1 (stereo unspecified)	6.4%	-3.4%	17.4	?	1.3%	-8.6
CC(C)Sc1nnc(NC(=O)c2ccc3c(c2)OCO3)s1	-8.6%	183.9%	56.0*	117.1%	-0.6%	24.5*
Cc1ccc(O)c(N/C=C/C(=O)c2ccc(F)cc2)c1	?	?	129.4*	-17.2%	83.5%	42.9*
CCc1ccc([C@@H]2CC=C(C(=O)O)[C@H](c3ccccc3F)N2S(=O)(=O)c2ccc(C)cc2)cc1	24.5%	30.7%	nt	1.0%	0.0%	nt
Cc1ccc(C2c3[nH]c4ccccc4c3C[C@H]3C(=O)N(c4ccccc4C(=O)N4CCC(C(=O)O)CC4)C(=O)N23)cc1 (stereo partly specified)	11.1%	5.86µM*	-2.3	11.7µM*	-2.1%	-4.8
Nc1ccc2nc(CN3CCOCC3)[nH]c2c1	22.3%	?	17.8	nt	-1.9%	-1.3
Cc1cc(C)c2c(N)c(C(=O)C(C)(C)C)sc2n1	11.6%	-9.9%[5.75 µM]	-12.0	-19.9%	21.9%	-0.7
CN(CCCC(=O)N1CCN(c2ncccn2)CC1)S(=O)(=O)c1ccc(F)cc1	3.8%	nt	nt	nt	-5.1%	nt
COc1ccccc1NC(=O)c1ccccc1Nc1ccccc1	-33.4%	?	20.9	5.22µM*	-5.2%	-1.2
CSCC[C@H](NC(=O)[C@H](Cc1ccccc1)NC[C@@H](NC[C@@H](N)CS)C(C)C)C(=O)O	nt	nt	-10.2	nt	nt	-3.5
Clc1cccc(CSc2nnc(-c3c[nH]c4ccccc34)o2)c1	?	36.1%	8.9	nt	-9.3%	9.8*
SMILES	HCV inhibitor	Pf growth 96h	Shiga inhibitor	Pf growth 48h	AMA1-RON2 inh	Cycloheximide cs
O=c1[nH]n2c(=O)c3c([nH]c2c1N=Nc1cccc(Cl)c1)CCC3	22.1%	?	-8.2	-19.2%	30.0%	-1.3
O=C(NCCCN1CCN(CCCNC(=O)c2ccccc2F)CC1)c1ccccc1F	-11.2%	2.1%	-3.4	3.8%	0.0%	-2.4
CCCCOc1ccc(C(=O)Nc2cc(C)c(OCC(=O)N3CCOCC3)c(C)c2)cc1	?	21.8%	11.3	35.6%	-7.1%	21.9*
C/C(=N\Nc1ccccn1)c1ccc(N2CCOCC2)cc1	-9.8%	75.9%	115.9*	178.4%	21.0%	41.5*
CN(c1cccc(NC(=O)CN(c2ccc(Cl)c(Cl)c2)S(=O)(=O)c2ccccc2)c1)S(C)(=O)=O	?	?	-3.2	?	2.5%	-2.5
N#C/C(=C\c1cccs1)C(=O)NCc1ccco1	25.6%	?	56.1*	26.4%	6.2%	38.6*
Cc1c(N(C)C)nc2ccccc2c1N	0.9%	20.4%	-11.3	7.3%	5.2%	-4.8
Cc1ccc2cc(CN(CCN(C)C)C(=O)Nc3ccc(Cl)cc3)c(=O)[nH]c2c1	6.31µM*	136.2%	13.8	24.0%	7.9%	-0.6
CC1CC2=C(NC(=S)NC2c2cccc(F)c2)/C(=C/c2cccc(F)c2)C1 (stereo unspecified)	10µM*	6.1%	2.3	?	22.2%	-3.0
COCC1CCN(Cc2nc(COc3ccccc3)no2)C1 (stereo unspecified)	7.6%	0.0%	31.1*	?	6.0%	15.1*
CCCc1cc(=O)oc2cc(C)cc(OC(C)C(=O)NCCCn3ccnc3)c12 (stereo unspecified)	-6.5%	2.62µM*	-5.7	4.15µM*	4.8%	-5.4
CCC(=O)N1N=C(c2ccccc2)CC1c1ccccc1 (stereo unspecified)	-22.4%	?	1.2	?	-4.2%	-2.1
CC(C)C(=O)Nc1nnc(NC(=S)Nc2ccccc2)s1	-23.4%	11.7µM*	68.2*	6.5%	54.8%	33.9*
Cc1nc(N2CCN(C(=O)c3ccco3)CC2)c2c3c(sc2n1)CC(C)CC3 (stereo unspecified)	12.6µM*	i	-6.7	?	-24.5%	11.2
O=C(Nc1nc2ccc(S(=O)(=O)N3CCCC3)cc2s1)c1cccs1	-11.0%	29.2%	-1.8	7.8%	24.4%	2.3
Cc1ccc(C(=O)/C=C\Nc2ccc(C)c(C)c2)cc1	7.2%	246.4%	108.6*	254.6%	0.0%	99.7*
O=C(NCCc1ccncc1)Nc1ccc(F)cc1	31.1%	-4.1%	-2.0	0.6%	8.6%	-0.9
C=CCNc1nc2cc(-c3ccc(C(=O)N4CCOCC4)cc3)sc2c(=O)n1C	nt	nt	nt	nt	0.3%	nt
Cc1ccc(-c2ccc(OC(=O)c3ccc(=O)[nH]c3)c(C)c2)cc1	?	21.0%	42.5	18.7%	-6.9%	12.1
CCOC(=O)C1=C(C)NC(=O)NC1c1ccc(OC(=O)c2ccco2)cc1 (stereo unspecified)	16.6%	7.38µM*	-8.2	9.7%	2.5%	-3.4
COC(=O)c1ccc(OCCOc2ccccc2C)cc1	2.0%	1.31µM*	104.9	13.1%	62.2%	12.1*
CC(NC(=O)/C=C/c1ccco1)c1nc2ccccc2n1Cc1cccc(Cl)c1 (stereo unspecified)	?	?	66.6*	13.1µM*	17.8%	53.7*
